The source of these data is PubChem BioAssay.

Experiment [1] relates to Human papillomavirus type 1a protein E7 (residues 44-93). Description: HPV1a E7 fragment binders on microarrays, primary screen, biochemical, small-molecule microarray, residues 44-93, 635 nm fluorescence (AID 1108).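 Note: E7 fragment applied at 1 µg/mL in TBST for 1 h at 4 C; score combines spot fluorescence with its signal to noise ratio.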 To be noted: small-molecule microarray binding, fluorescence 635 nm; higher = more signal.
The nature of experiment [2]: modulators of HCV replicon luciferase signal, primary screen, HCV replication inhibitor project, Huh7 cells, luciferase reporter (AID 1109).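 Note: huh7 hepatoma cells harbouring a luciferase neomycin HCV replicon reporter; luciferase luminescence as measure of HCV replicon replication; test concentration not given here.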 The settings on record: 48 h, higher = more signal.
Experiment [3] deals with Left-right determination factor 2 (Homo sapiens) (UniProt O00292). The experiment can be described thus: LEFTY2 binders on small-molecule microarrays, primary screen, biochemical, small-molecule microarray, 635 nm fluorescence scan (AID 1110). The settings on record: LEFTY2 binding, higher = more signal.
Sequence of Left-right determination factor 2 (Homo sapiens) (O00292 whole entry, looked up): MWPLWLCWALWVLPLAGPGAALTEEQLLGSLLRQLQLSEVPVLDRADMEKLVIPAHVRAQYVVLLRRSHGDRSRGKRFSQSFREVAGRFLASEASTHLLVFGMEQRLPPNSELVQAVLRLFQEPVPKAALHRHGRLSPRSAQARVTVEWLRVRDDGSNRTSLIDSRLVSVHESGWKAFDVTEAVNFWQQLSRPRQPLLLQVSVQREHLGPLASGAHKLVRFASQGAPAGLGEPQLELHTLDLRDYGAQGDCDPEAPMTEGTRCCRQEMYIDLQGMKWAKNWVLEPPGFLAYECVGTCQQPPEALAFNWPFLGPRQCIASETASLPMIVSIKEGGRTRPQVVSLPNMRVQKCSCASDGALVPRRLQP
Experiment [4] has as its target Calmodulin-1 (Homo sapiens) (UniProt P0DP23). Description: CALM1 binders on microarrays, EGTA buffer, profiling panel, biochemical, small-molecule microarray, Cy5-labelled CALM1 (AID 1111).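 Note: labelled calmodulin applied in Tris saline Tween buffer holding calcium plus EGTA and DTT.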 The settings on record: Cy5-CALM1 binding fluorescence, higher = more signal.
The target is the same in experiment [5]. The experiment can be described thus: calcium-bound CALM1 binders on microarrays, profiling panel, artefact control for SMM control-protein annotation, biochemical, small-molecule microarray, Cy5-labelled CALM1, plus calcium (AID 1112).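 Note: score merges spot fluorescence with signal to noise from triplicate slides.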 The settings on record: Cy5-CALM1 binding fluorescence, higher = more signal.
Experiment [6] can be described thus: small-molecule microarray binders of probe aWnt5a, primary screen, biochemical, biotinylated probe, 635/667 nm fluorescence (AID 1113).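 Note: score merges 667 nm fluorescence intensity with signal-to-noise per printed feature.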 The settings on record: higher = more signal.
A short description of experiment [7]: small-molecule microarray binders of probe aShh, primary screen, biochemical, biotinylated probe, 635/667 nm fluorescence (AID 1114).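 Note: probe is biotin-labelled aShh protein from a stem cell growth factor screen; measures binding of labelled protein to compounds printed on the slide; score merges feature fluorescence at 667 nm with signal-to-noise.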 To be noted: higher = more signal.
A short description of experiment [8]: small-molecule microarray binders of probe aNog, primary screen, biochemical, biotinylated probe, 635/667 nm fluorescence (AID 1115).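 Note: probe is biotinylated aNog protein used at 0.15 µg/mL for 1 h at 4 C; z-score combines 667 nm fluorescence of each spot with its signal to noise.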 To be noted: higher = more signal.
In experiment [9] the target is Torsin-1A-interacting protein 1 (Homo sapiens) (UniProt Q5JTV8). Description: LAP1 binders from COS7 cell lysate, primary screen, small-molecule microarray, 635/667 nm fluorescence (AID 1116). The settings on record: COS7-hLAP1 lysate binding, 635 nm fluorescence, higher = more signal.
Sequence of Torsin-1A-interacting protein 1 (Homo sapiens) (Q5JTV8 whole entry, looked up): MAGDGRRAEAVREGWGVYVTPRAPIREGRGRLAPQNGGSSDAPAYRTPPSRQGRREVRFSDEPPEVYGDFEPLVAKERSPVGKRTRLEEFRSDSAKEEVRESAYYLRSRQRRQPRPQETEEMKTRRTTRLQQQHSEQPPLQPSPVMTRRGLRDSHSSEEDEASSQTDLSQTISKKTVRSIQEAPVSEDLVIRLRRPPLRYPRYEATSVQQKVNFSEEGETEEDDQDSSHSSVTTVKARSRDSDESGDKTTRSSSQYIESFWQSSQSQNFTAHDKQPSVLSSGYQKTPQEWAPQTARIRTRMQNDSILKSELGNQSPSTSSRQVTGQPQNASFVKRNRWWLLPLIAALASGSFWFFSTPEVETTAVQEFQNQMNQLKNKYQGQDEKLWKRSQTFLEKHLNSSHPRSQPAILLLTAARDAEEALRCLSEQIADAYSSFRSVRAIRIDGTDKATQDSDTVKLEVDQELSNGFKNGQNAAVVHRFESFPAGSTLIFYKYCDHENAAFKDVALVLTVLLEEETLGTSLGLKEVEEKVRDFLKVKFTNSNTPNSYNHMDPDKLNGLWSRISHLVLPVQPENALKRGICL
Experiment [10] deals with Alpha-bungarotoxin (Bungarus multicinctus) (UniProt P60615). Description: alpha-bungarotoxin binders on microarray, profiling panel, artefact control for SMM control protein annotation, biochemical, small-molecule microarray, Alexa647 label, 635/667 nm fluorescence (AID 1117). To be noted: alpha-BTX-A647 binding fluorescence, higher = more signal.
Sequence of Alpha-bungarotoxin (Bungarus multicinctus) (P60615 whole entry, looked up): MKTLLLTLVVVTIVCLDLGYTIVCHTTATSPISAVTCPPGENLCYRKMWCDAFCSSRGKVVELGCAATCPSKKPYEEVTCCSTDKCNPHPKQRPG
Experiment [11] has as its target Albumin (Bos taurus) (UniProt P02769). Description: bovine serum albumin binders on microarray, profiling panel, artefact control for SMM control protein annotation, biochemical, small-molecule microarray, Alexa647 label, 635/667 nm fluorescence (AID 1118).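 Note: score merges 667 nm emission intensity and signal-to-noise per printed compound spot.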 To be noted: BSA-A647 binding, fluorescence 635 nm, higher = more signal.
The nature of experiment [12]: small-molecule microarray binders of probe aXIP, primary screen, biochemical, NeuroSMM set, 635/667 nm fluorescence (AID 1119).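 Note: probe is the protein aXip251-270 applied at 1 µg/mL to compound-printed slides; binding of probe to printed compounds measured as 667 nm fluorescence plus signal to noise.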 The settings on record: higher = more signal, called active from +8 up or from −8 down.
Experiment [13] in a line: small-molecule binders of probe aNOTCH3, primary screen, biochemical, small-molecule microarray, 635/667 nm fluorescence (AID 1120).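 Note: probe is a biotin-tagged antibody raised against NOTCH3 rather than NOTCH3 protein; score merges spot fluorescence near 667 nm with spot signal to noise.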 To be noted: higher = more signal.
Experiment [14] can be described thus: small-molecule binders of probe aNOTCH2, primary screen, biochemical, small-molecule microarray, 635/667 nm fluorescence (AID 1121).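 Note: score merges feature fluorescence read at 667 nm with its signal to noise.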 The settings on record: higher = more signal.
Experiment [15] deals with Carbonic anhydrase 2 (Homo sapiens) (UniProt P00918). Description: CAII small-molecule binders, profiling panel, biochemical, small-molecule microarray, Alexa647-labelled CAII (AID 1122). To be noted: CAII-A647 binding fluorescence, higher = more signal.
A short description of experiment [16]: COS7 lysate on small-molecule microarray, probe aHis, 635 nm (AID 1123).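 Note: z-score combines 667nm fluorescence intensity with signal-to-noise per printed compound spot.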 The settings on record: COS7 cell lysate, fluorescence, higher = more signal.
Experiment [17] is described as follows: compound binding in COS7 lysate, probe aLAP1, primary screen, cell lysate, small-molecule microarray (AID 1124).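 Note: lysate comes from COS7 cells expressing LAP1 and is applied at 0.3 µg/mL; score merges spot fluorescence near 667 nm with signal-to-noise over triplicate slides.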 The settings on record: probe aLAP1, fluorescence, higher = more signal.
For experiment [18], the system named is Sam68 (KHDRBS1). Description: Sam68 small-molecule binders, primary screen, biochemical, small-molecule microarray, 635 nm fluorescence (AID 1125).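 Note: score merges 667 nm channel intensity with signal to noise over triplicate slides.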 To be noted: small-molecule microarray binding, higher = more signal.
The test system of experiment [19] is Chordin-like protein 2 (CHRDL2). The experiment can be described thus: CHRDL2 small-molecule binders, primary screen, biochemical, small-molecule microarray, 635 nm fluorescence (AID 1126).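 Note: printed compound slides probed with Chrdl2 protein at 4 µg/mL for 1 h at 4 C; score merges 667 nm emission intensity with signal to noise over three replicate slides.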 The settings on record: small-molecule microarray binding, fluorescence 635 nm; higher = more signal.
Experiment [20] has as its target Concanavalin-A (Canavalia ensiformis) (UniProt P02866). The experiment can be described thus: ConA small-molecule binders, primary screen, artefact control for SMM control protein annotation, biochemical, small-molecule microarray, Alexa647 label, 635 nm (AID 1127).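 Note: z combines 667 nm emission intensity with signal-to-noise across three replicate slides.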 The settings on record: ConA-A647 binding fluorescence, higher = more signal.

SMILES strings stand for the structures. The source made the active and inactive calls.

Sequence of Albumin (Bos taurus) (P02769 whole entry, looked up): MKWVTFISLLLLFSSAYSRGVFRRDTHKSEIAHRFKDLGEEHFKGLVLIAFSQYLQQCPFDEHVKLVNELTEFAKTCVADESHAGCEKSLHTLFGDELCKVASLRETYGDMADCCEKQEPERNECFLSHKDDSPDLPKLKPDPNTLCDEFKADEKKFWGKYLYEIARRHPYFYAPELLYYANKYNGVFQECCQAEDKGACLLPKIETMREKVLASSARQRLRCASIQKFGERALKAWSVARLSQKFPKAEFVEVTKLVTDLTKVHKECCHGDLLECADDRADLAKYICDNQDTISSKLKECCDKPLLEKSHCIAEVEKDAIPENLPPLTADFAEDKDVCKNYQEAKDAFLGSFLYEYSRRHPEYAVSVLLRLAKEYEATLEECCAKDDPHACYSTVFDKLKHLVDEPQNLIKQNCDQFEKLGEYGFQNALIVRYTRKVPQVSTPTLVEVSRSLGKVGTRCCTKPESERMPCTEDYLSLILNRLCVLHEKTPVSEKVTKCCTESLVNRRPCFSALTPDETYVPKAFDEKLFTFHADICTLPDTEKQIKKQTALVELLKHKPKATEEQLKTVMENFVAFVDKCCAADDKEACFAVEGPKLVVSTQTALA
Sequence of Concanavalin-A (Canavalia ensiformis) (P02866 whole entry, looked up): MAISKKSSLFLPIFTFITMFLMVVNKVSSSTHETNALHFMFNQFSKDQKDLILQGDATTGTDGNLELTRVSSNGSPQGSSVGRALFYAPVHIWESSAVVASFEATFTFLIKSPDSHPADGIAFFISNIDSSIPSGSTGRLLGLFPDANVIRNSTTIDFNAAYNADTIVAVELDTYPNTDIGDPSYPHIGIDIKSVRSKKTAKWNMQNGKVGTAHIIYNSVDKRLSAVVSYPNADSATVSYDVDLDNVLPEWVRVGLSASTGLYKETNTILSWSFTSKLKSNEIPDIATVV

On to `CCOC(=O)C[C@H]1[C@H](OC(=O)c2ccccc2-c2ccccc2)[C@@H](NC(=O)c2ccc(-c3ccccc3)cc2)c2cc(OCCCO)ccc2N1C(=O)c1ccccc1`, for which the composite z-score was 1.26 in [1]; 0.572 in experiment [3]; 0.455 in [4]; -0.361 in experiment [5]; -0.16 in experiment [6]; -0.282 in experiment [7]. The composite z-score is 0.0273 in [8]; 0.539 in experiment [9]; 0.57 in experiment [10]; 0.822 in experiment [11]; 0.0456 in experiment [13]; -0.11 in experiment [14]. In addition, the composite z-score in experiment [15] is 0.222; in [16], 0.961; in [17], -0.133; in experiment [18], 1.23; in experiment [19] it was 0.225; in experiment [20], 0.534. The molecule also registered a z-score in experiment [2] of -1.81. In [12], the composite Z-score is 0.148 (inactive).
Take `COCCCNC(=O)[C@@]1(C)c2ccccc2C(=O)N(Cc2ccccc2)[C@H]1c1ccc(CO)cc1`: the composite z-score in experiment [1] was 1.38; in experiment [3], -2.9; in experiment [4] it was -0.652; in experiment [5], -0.634; in [6] it was -0.124; in [7], 0.0284. The composite z-score in experiment [8] is -0.255; in [9], 1.64; in [10], -0.564; in experiment [11] it was 0.172; in experiment [13] it was -0.274; in experiment [14], -0.189. Also, the composite z-score in experiment [15] is 0.397; in [16], 2.62; in experiment [17], 0.848; in experiment [18], 0.203; in experiment [19], -1.5; in experiment [20], 0.17. This molecule also gave a z-score in experiment [2] of -1.86. For the same molecule, the composite Z-score in experiment [12] was 0.45 (inactive).
With `Cc1cc(C)c(C(O)C2C=CC3C(=O)NC(=O)C3N2Nc2ccccn2)c(C)c1` (stereo not given), the composite z-score is 1.22 in [1]; -0.318 in experiment [3]; 0.62 in experiment [4]; 0.153 in experiment [5]; -0.0596 in experiment [6]; 0.0469 in experiment [7]. For the same molecule, the composite z-score was 1.63 in experiment [8]; 0.849 in experiment [9]; 0.0525 in experiment [10]; 0.63 in experiment [11]; 0.148 in experiment [13]; 0.139 in [14]. The composite z-score was 0.422 in experiment [15]; 1.09 in [16]; 0.751 in experiment [17]; 0.785 in [18]; -0.907 in experiment [19]; 0.049 in [20]. Moreover, the z-score in experiment [2] amounted to 0.544. The composite Z-score in [12] is -0.0521 (inactive).
As to `COc1cc(CO)cc(I)c1O[C@H]1C=C(C(=O)NCCO)C[C@@H](N(CCc2cccc(F)c2)C(=O)CCC2CCCC2)[C@@H]1O`, the composite z-score in [1] was 1.43; in [3], 0.195; in [4] it was 2.15; in experiment [5] it was 2.16; in [6], 0.277; in [7], 0.0952. Also, the composite z-score in [8] is -0.144; in [9] it was 2.99; in [10] it was -0.242; in experiment [11] it was -0.526; in experiment [13], 0.13; in experiment [14], -0.0596. Further, the composite z-score in [15] was determined as 0.117; in experiment [16], 1.29; in [17], 1.88; in experiment [18], 1.3; in experiment [19], 1.32; in experiment [20], 0.444. For the same molecule, the z-score in experiment [2] is -4.65. The composite Z-score in experiment [12] was 0.687 (inactive).
As for `O=C1C[C@@](C(=O)O)(c2ccc([N+](=O)[O-])cc2)[C@@H](c2ccc(CO)cc2I)N1CC12CC3CC(CC(C3)C1)C2`, the composite z-score in experiment [1] is 0.997; in experiment [3], -0.44; in experiment [4] it was 1.67; in experiment [5], 0.889; in experiment [6], 0.0206; in experiment [7], 0.0434. Besides, the composite z-score was 0.108 in experiment [8]; 0.817 in experiment [9]; 2.3 in experiment [10]; 0.776 in experiment [11]; -0.132 in experiment [13]; 0.0808 in [14]. Further, the composite z-score in experiment [15] was 0.64; in experiment [16] it was 1.63; in [17] it was 0.945; in experiment [18] it was 0.993; in [19], -1.42; in [20] it was 1.09. Moreover, the z-score in [2] is -3.31. Moreover, the composite Z-score in experiment [12] is 0.235 (inactive).
Consider `CC(=O)NCCCC[C@@H]1NC(=O)[C@@H]2C[C@H](C(=O)NCCCCCC[N+](C)(C)C)[C@H](c3cccc(OCCO)c3)N2C1=O`, for which the composite z-score in experiment [1] was 1.39; in experiment [3], 0.996; in [4], -0.145; in experiment [5], -0.711; in [6], 0.158; in experiment [7], 0.0181. Moreover, the composite z-score in experiment [8] was -0.0585; in experiment [9] it was 1.05; in experiment [10] it was 1.75; in experiment [11], -0.384; in [13], 0.163; in experiment [14] it was -0.0896. Further, the composite z-score in experiment [15] turned out to be 0.675; in experiment [16], 1.53; in [17], 0.348; in experiment [18] it was 1.22; in experiment [19], 1.13; in experiment [20] it was 1.09. The molecule also gave a z-score in experiment [2] of 0.625. In [12], the composite Z-score is 0.13 (inactive).
